{"source": "PubChem BioAssay AID2435", "about": "(The Scripps Research Institute Molecular Screening Center, 2010)", "note": "In all, about 320,000 compounds went through this assay and about 1,000 (0.31%) were called active. The sample holds actives, similar compounds and a random draw of the others, so the mix is not that of the screen. Values without a mark were called inactive.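 Rule for the calls: active = activation above the mean of all tested compounds plus 3 SD, cutoff set per screening run (cut at about 20% in these data); inactive = the rest.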", "data": [{"biological_target": "Oxytocin receptor (Homo sapiens) (UniProt P30559)", "sequence (P30559 whole entry, looked up)": "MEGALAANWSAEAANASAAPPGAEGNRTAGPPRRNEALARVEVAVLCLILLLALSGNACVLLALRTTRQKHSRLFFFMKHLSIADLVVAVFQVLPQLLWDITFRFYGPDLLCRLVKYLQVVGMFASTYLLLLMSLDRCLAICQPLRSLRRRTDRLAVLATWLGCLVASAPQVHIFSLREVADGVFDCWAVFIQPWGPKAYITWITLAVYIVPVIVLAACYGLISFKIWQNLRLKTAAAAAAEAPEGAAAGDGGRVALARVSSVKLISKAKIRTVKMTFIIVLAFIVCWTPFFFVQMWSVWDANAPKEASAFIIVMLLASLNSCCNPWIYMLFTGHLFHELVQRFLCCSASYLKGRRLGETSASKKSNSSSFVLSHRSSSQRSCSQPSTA", "assay": "oxytocin receptor activation by calcium flux – fluorescence, CHO-OTR cells, Fluo-8 calcium, primary screen (AID 2435);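 note: peak over basal fluorescence ratio from a 100 s FLIPR kinetic read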", "conditions": "Fluo-8 calcium fluorescence, at 3 µM, active compounds read high, normalized: DMSO 0%, oxytocin 100%", "values": [{"smiles": "CN(C)S(=O)(=O)c1ccc(NC(=O)N2CCOCC2)cc1", "activation": "-0.79%"}, {"smiles": "COC(=O)CN(c1nc(C)c(Cl)c(OC)n1)S(=O)(=O)c1ccc(C)cc1", "activation": "-1.64%"}, {"smiles": "NC(=O)C1=C[C@@H](c2csc3ccccc23)C[C@@H](OCc2ccc(CO)cc2)O1", "activation": "5%"}, {"smiles": "O=C(/C=C(O)/C=C/c1ccc(O)cc1)/C=C/c1ccc(O)cc1", "activation": "99.9% (active)"}, {"smiles": "CCCCCCCCCCOC(=O)Cn1c(COc2ccc(C)cc2)[n+](C)c2ccccc21", "activation": "-1.93%"}, {"smiles": "CCS(=O)(=O)N1CCCC(C(=O)NCCCN(C)Cc2ccccc2)C1", "note": "(stereo unspecified)", "activation": "-0.22%"}, {"smiles": "CC(=O)Nc1ccccc1Sc1ccc2c3c(cccc13)C(=O)N(c1ccc(C)cc1)C2=O", "activation": "-0.75%"}, {"smiles": "CCN(CC)CCCNC(=O)CCc1ccccc1", "activation": "-0.47%"}, {"smiles": "O=C(COc1ccc(Cl)cc1)NC(=S)Nc1ccccc1N1CCOCC1", "activation": "-0.94%"}, {"smiles": "COC(=O)Cc1ccc(NC(=S)NCc2ccc(Cl)cc2)cc1", "activation": "7.5%"}, {"smiles": "COCCNC(=O)NC(=O)COC(=O)C1(c2ccc(Cl)cc2)CC1", "activation": "-1.47%"}, {"smiles": "COC(=O)Cc1cc(=O)oc2c(C)c(O)ccc12", "activation": "3.75%"}, {"smiles": "CCc1ccc(-c2nn(-c3ccccc3)cc2CSC(=N)N)cc1", "activation": "24.2% (active)"}, {"smiles": "COc1ccc(N2CCN(C(=O)[C@@H](NC(=O)c3cc(OC)cc(OC)c3)C(C)C)CC2)cc1", "activation": "-0.71%"}, {"smiles": "CCOc1ncccc1C(=O)NCCc1ccc(OC)cc1", "activation": "-1.34%"}, {"smiles": "Cc1ccc(OCC(=O)NNC(=S)NCc2ccccc2)cc1", "activation": "-1.15%"}, {"smiles": "CCOc1ccc(S(=O)(=O)Nc2ccc(S(=O)(=O)Nc3cc(OC)ccc3OC)cc2)cc1", "activation": "5.31%"}, {"smiles": "CC(Oc1ccc2ccccc2c1)C(=O)NNC(=S)NC(=O)c1ccco1", "note": "(stereo unspecified)", "activation": "33.9% (active)"}, {"smiles": "Cc1ccc(NC(=O)C(CC(=O)O)C2CCCO2)c(C)c1", "note": "(stereo unspecified)", "activation": "-0.43%"}, {"smiles": "Cc1cc(S(=O)(=O)c2cc3ccc(O)c(C)c3oc2=O)ccc1F", "activation": "20.6% (active)"}, {"smiles": "COc1ccc(C(C#N)N2N=C(C)CC2(C)C)cc1", "note": "(stereo unspecified)", "activation": "0.73%"}, {"smiles": "Cc1onc(-c2ccccc2)c1C(=O)NNC(=S)NC(=O)c1ccc(F)cc1", "activation": "32.9% (active)"}, {"smiles": "OCCCC1CCCCN1Cc1nc(Cc2ccccc2Cl)no1", "note": "(stereo unspecified)", "activation": "1.04%"}, {"smiles": "Cc1ccc(S(=O)(=O)N(C)C)cc1NC(=O)C1Cc2ccccc2CN1C(=O)c1ccco1", "note": "(stereo unspecified)", "activation": "-0.61%"}, {"smiles": "CN(C)S(=O)(=O)c1ccc(Oc2ccc(S(=O)(=O)N(C)C)cc2)cc1", "activation": "23.4% (active)"}, {"smiles": "CCOC(=O)N1CCN(C(=O)C2CC(c3ccc(F)cc3)=NO2)CC1", "note": "(stereo unspecified)", "activation": "0.22%"}, {"smiles": "COc1ccc(-c2csc3ncnc(N4CCN(S(=O)(=O)c5ccccc5C#N)CC4)c23)cc1", "activation": "-0.22%"}, {"smiles": "CCOc1cc(/C=C2/C(=N)N3OC(C)=CC3=NC2=O)ccc1OC", "activation": "-0.04%"}, {"smiles": "COc1ccc(/C=C2\\SC(=S)N(CCC(=O)Nc3cccc(C(=O)O)c3)C2=O)cc1OC", "activation": "-0.74%"}, {"smiles": "CCCC(O)(c1ccc(OC)cc1)C(CN(C)C)c1ccccc1", "note": "(stereo unspecified)", "activation": "1.32%"}, {"smiles": "O=C(NNC(=S)NC(=O)c1cn(-c2ccccc2)nc1-c1ccccc1)c1ccncc1", "activation": "21.2% (active)"}, {"smiles": "COc1ccc(N2CCC(N3CCN(C)C(CCO)C3)CC2)cc1", "note": "(stereo unspecified)", "activation": "-0.23%"}, {"smiles": "OCCN(Cc1ccccc1)Cc1ccc(Cl)cc1", "activation": "-0.86%"}, {"smiles": "C=C(C)CSc1nnc(-c2ccc(C)cc2)n1N", "activation": "-2.48%"}, {"smiles": "CC(C)(C)c1ccc(/C=C/C(=O)Nc2ncccn2)cc1", "activation": "-1.37%"}, {"smiles": "Cc1ccccc1CCNC(=O)C1CCC(=O)N(Cc2ccc(Cl)cc2)C1", "note": "(stereo unspecified)", "activation": "-1.42%"}, {"smiles": "CC1=CC(=C(C#N)c2nc3ccccc3s2)C=C(C)N1c1ccc(F)cc1F", "activation": "0.27%"}, {"smiles": "COc1cccc2cc(S(=O)(=O)c3ccc(C)cc3)/c(=N/NS(=O)(=O)c3ccc(C)cc3)oc12", "activation": "-0.02%"}, {"smiles": "O=c1[nH][nH]c(C(F)(F)F)c1C=NCc1ccccc1Cl", "activation": "1.38%"}, {"smiles": "Cc1cc2nc3c(=O)n(Cc4ccccc4)c(=O)[nH]c3nc2cc1N", "activation": "52.9% (active)"}, {"smiles": "O=S(=O)(c1cccc(Cn2nnc(-c3ccc(F)cc3)n2)c1)N1CCOCC1", "activation": "18.4%"}]}]}
